{
  "source": "PubChem BioAssay",
  "data": [
    {"tested_on": "Chordin-like protein 2 (CHRDL2)", "assay": "compounds binding chordin-like 2 – biochemical, small-molecule microarray, 635 nm fluorescence, primary screen (AID 1126);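 further: printed compound slides probed with Chrdl2 protein at 4 µg/mL for 1 h at 4 C; score merges 667 nm emission intensity with signal to noise over three replicate slides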", "details": "fluorescence 635 nm, higher = more signal", "values": [
      {"smiles": "CCOC(=O)C[C@H]1[C@H](OC(=O)c2ccccc2-c2ccccc2)[C@@H](NC(=O)c2ccc3ccccc3n2)c2cc(OCCCO)ccc2N1C(=O)Cc1ccc(OC)cc1", "composite z-score": 0.456},
      {"smiles": "CCOc1cc(C(O)C2C=CC3C(=O)NC(=O)C3N2Nc2ccc(Cl)cc2Cl)ccc1O", "note": "(stereo unspecified)", "composite z-score": -0.157},
      {"smiles": "Cc1ccc(NN2C(C(O)c3c(F)cccc3Cl)C=CC3C(=O)N(C4CCCCC4)C(=O)C32)cc1", "note": "(stereo unspecified)", "composite z-score": -0.804},
      {"smiles": "CCOC(=O)C[C@H]1[C@H](OC(=O)c2ccc(-c3ccccc3)cc2)[C@@H](NC(=O)CC(C)C)c2cc(OCCCO)ccc2N1C(=O)c1ccc2ccccc2n1", "composite z-score": 0.0987},
      {"smiles": "COC(=O)[C@@]1(Cc2ccccc2)[C@H]2c3cc(C(=O)N4CCCC4)n(CCc4ccccn4)c3C[C@H]2CN1C(=O)c1ccccc1", "composite z-score": -0.607},
      {"smiles": "Cc1ccc(S[C@]2(C(=O)NC(C)C)CC(=O)N(Cc3cc(C(F)(F)F)cc(C(F)(F)F)c3)[C@@H]2c2ccc(CO)cc2)cc1", "composite z-score": -1.19}
    ]}
  ]
}
